As usually defined, the inhibition is the drop in the measured response relative to a control, in per cent.

“And” between values parts separate entries of the source, which are not always exact repeats. Equal values may be shown once. Among all 190,000 compounds or so, about 6,900 (3.6%) were called active. The sample holds actives, similar compounds and a random draw of the others, so the mix is not that of the screen. Unmarked numbers belong to inactive results. Rule as the data show it: active = inhibition above about 50%; inactive = the rest.

This test deals with Huntingtin (Homo sapiens) (UniProt P42858). As to the kind of experiment: mutant huntingtin-calmodulin interaction inhibitors – biochemical, AlphaScreen, primary screen (AID 1671202).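 Also: 0% = both proteins with DMSO and 100% = one protein alone.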 Particulars: AlphaScreen His-mHTT/GST-CaM binding, luminescence; at 15 µM, stronger effect = higher value. (Alpha assays give light when donor and acceptor beads are brought close together.)
Huntingtin (Homo sapiens), sequence (P42858 whole entry, looked up, stated change not applied): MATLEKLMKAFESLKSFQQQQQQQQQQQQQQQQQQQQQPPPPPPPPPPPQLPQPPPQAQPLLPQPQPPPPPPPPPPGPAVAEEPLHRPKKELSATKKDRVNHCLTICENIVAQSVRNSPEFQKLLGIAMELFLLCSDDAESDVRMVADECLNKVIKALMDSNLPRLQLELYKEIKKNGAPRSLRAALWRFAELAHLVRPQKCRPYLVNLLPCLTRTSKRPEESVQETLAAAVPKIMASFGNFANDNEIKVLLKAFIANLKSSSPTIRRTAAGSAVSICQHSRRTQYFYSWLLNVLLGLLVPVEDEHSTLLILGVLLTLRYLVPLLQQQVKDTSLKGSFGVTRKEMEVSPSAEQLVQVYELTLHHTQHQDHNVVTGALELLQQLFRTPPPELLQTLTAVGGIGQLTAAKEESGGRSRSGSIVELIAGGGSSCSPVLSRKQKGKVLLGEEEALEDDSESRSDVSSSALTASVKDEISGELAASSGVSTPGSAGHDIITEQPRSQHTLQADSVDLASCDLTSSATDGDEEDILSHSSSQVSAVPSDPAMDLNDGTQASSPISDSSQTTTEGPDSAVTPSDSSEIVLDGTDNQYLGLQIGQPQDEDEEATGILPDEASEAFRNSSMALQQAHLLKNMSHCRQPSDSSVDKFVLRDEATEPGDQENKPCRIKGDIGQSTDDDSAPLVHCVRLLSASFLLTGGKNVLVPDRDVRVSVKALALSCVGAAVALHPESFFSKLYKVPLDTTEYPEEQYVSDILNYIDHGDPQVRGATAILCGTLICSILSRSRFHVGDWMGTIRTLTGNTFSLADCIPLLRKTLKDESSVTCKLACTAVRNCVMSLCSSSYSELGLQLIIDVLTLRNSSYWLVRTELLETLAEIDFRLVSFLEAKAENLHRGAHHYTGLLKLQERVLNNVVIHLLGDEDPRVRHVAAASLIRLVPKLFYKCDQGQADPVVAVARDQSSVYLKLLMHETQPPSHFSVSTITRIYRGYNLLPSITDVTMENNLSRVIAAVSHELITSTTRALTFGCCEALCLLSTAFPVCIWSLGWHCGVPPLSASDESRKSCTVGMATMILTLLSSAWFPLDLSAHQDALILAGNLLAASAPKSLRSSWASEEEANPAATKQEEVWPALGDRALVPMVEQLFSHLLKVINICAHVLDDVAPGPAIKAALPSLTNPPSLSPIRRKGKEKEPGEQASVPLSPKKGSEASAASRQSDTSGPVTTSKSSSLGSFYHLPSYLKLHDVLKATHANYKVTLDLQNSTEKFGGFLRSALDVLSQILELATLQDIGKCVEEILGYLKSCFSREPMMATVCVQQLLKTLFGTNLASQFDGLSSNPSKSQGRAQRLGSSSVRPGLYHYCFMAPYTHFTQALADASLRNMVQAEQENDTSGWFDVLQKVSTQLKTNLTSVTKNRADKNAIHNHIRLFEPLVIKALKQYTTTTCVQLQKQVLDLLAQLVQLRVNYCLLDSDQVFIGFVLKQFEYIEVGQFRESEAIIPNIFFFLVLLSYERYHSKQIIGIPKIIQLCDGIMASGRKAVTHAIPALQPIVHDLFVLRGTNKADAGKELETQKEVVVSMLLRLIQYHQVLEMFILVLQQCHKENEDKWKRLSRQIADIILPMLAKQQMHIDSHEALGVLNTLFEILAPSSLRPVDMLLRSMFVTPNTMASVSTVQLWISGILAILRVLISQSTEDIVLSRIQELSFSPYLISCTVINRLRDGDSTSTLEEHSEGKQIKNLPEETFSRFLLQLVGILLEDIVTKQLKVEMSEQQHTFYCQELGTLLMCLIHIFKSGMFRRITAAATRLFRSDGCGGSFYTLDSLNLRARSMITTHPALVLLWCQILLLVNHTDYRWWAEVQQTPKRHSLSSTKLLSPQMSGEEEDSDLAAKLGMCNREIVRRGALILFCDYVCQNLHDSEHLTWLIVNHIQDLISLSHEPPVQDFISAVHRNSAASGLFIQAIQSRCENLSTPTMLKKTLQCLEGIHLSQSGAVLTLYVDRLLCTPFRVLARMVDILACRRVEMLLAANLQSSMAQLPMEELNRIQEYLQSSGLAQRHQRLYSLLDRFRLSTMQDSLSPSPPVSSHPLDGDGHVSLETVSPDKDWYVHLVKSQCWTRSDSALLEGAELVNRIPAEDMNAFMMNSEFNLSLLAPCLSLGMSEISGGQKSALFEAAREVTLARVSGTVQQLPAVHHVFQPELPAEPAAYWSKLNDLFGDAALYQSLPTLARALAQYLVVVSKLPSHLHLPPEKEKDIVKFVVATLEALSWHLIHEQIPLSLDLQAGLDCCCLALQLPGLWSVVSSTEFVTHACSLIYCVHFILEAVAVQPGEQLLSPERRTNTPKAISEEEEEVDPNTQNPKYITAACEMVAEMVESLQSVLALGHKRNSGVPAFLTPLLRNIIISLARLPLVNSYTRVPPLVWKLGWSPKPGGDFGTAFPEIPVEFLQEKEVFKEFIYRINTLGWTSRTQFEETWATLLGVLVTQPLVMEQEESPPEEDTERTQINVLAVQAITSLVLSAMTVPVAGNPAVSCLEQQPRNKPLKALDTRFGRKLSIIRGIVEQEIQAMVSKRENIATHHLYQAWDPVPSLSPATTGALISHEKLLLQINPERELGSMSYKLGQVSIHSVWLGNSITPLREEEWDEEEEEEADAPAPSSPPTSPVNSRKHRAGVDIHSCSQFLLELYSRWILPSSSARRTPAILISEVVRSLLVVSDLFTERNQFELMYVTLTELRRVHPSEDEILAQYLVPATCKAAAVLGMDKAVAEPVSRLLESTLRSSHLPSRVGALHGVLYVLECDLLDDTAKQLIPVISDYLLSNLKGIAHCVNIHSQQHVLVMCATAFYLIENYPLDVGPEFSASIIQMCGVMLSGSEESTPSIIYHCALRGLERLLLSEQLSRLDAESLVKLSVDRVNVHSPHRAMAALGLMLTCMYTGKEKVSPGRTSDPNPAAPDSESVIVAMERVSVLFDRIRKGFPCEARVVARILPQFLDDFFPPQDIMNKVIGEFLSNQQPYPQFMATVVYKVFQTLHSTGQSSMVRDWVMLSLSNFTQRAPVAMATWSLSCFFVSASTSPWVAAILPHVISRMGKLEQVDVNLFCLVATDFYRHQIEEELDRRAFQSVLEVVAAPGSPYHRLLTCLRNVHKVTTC
As for `COc1ccccc1NC(=O)CC(C)c1ccccc1` (centres undefined), the inhibition was -7.2%.

With `O=C(CSCc1ccccc1Cl)NC1CCCCC1`, the inhibition was -5.4%. The same measure for `C=C(C)c1nc2ccc(Br)cc2c(=O)o1`: -3%; for `N#CSc1ccc(NC(=O)c2ccc(-n3cnnn3)cc2)cc1`: 8.8%; for `CCOc1cc(/C=C2\NC(=O)NC2=O)cc(Cl)c1OCc1ccc([N+](=O)[O-])cc1`: 74% (active). For `CNc1nccc(N2CCC(CC(=O)N3CCN(c4ccccc4)CC3)CC2)n1` the value was 13.2%. The same measure for `Cc1ccc(C(NC(=O)Cc2ccccc2)c2ccc3cccnc3c2O)cc1` (centres undefined): 100% (active); for `O=S(=O)(c1ccc(Cl)cc1)N1CCSC1c1ccccc1Cl` (centres undefined): -18%. `COc1ccc(C(=O)N2CCC(c3nc(CNC(=O)C4CCC4)cs3)CC2)cc1`: the inhibition was 5.04%.

Consider `CC1(C)CC(=O)c2sc(NC(=O)C(C)(C)Oc3ccc(Cl)cc3)nc2C1`, for which the inhibition was -1%.

Consider `Cc1ccc2occ(C3Nc4cc(C)c(C)cc4NC4=C3C(=O)CC(C)(C)C4)c(=O)c2c1` (centres undefined), for which the inhibition is 19%. For `COCCN=C1Nc2ccccc2NC12CCCN(C(=O)CSc1ccccc1)C2` (centres undefined) the value was 76.2% (active); for `CCOC(=O)C1CCN(C(=O)C2CCc3sc(C(=O)N4CCCCC4)cc3C2)CC1` (centres undefined), 4.24%; for `CCCCN(C)Cc1c(O)ccc2c1OC(=Cc1cc(OC)c(OC)c(OC)c1)C2=O`, -3.1%.

In the case of `Nc1ncnc(N2CCN(c3ccccc3)CC2)c1[N+](=O)[O-]`, the inhibition is 7%. The same measure for `CC(=O)C1=C(O)C(=O)N(c2nccs2)C1c1ccc([N+](=O)[O-])cc1` (centres undefined): 10.1%. For `Oc1ccc(N=Nc2nccs2)c(O)c1` the value was 99.9% (active); for `Oc1c(C(Nc2ccccn2)c2ccc(OC(F)F)cc2)ccc2cccnc12` (centres undefined), 97% (active); for `O=c1cc(-c2ccccc2F)oc2ccc(Cl)cc12`, -8.7%.

For `O=C1C2CC(Br)C(Br)CC2C(=O)N1c1ccc([N+](=O)[O-])cc1` (centres undefined), the inhibition was 0%. Take `Cc1noc(C)c1S(=O)(=O)N1CCC(CC(=O)N2CCN(C(=O)C3CC3)CC2)CC1`: the inhibition was 5.24%. The same measure for `Nc1cc(C2CCN(C(=O)Nc3cc(Cl)cc(Cl)c3)CC2)no1`: 1.32%; for `COc1ccc(C(=O)Nc2cc(-c3ccccn3)no2)cc1`: -10.4%; for `O=C(Nc1ccc(F)cc1)c1cc(S(=O)(=O)NCc2ccc(F)cc2)ccc1F`: -3%. The same measure for `COc1ccc(OCCCC(=O)Nc2ccccc2)cc1`: -9.6%. In the case of `COc1ccccc1Oc1ncnc2scc(-c3ccc(F)cc3)c12`, the inhibition was -1%.

`CCOC(=O)CCNC(=O)N1CCn2cccc2C1c1ccc(Cl)cc1` (centres undefined): the inhibition is 82.4% (active).

Consider `CCOc1cccc(-c2cc(C(=O)NCCN3CCOCC3)c3ccccc3n2)c1`, for which the inhibition was 11.4%. The same measure for `CCN(CC)CCNC(=O)c1cn(C2CCCCC2)c(=O)c2c1c1ccccc1n2C`: 6%. For `Cc1cc2c(N3CCC(C(=O)Nc4cccc(F)c4)CC3)nccc2s1` the value was 45.2%. The same measure for `Clc1ccc(-n2ncc3c(N4CCC5(CC4)OCCO5)ncnc32)cc1`: 7%; for `CCN1C(=O)CCc2cc(NC(=O)c3sccc3C)ccc21`: -2.8%.

On to `COc1ccc([N+](=O)[O-])cc1-n1c(C)ccc1C`, for which the inhibition was 51.9% (active). For `COc1ccc(N2CCN(CC(O)COC34CC5CC(CC(C5)C3)C4)CC2)cc1` (centres undefined) the value was 27.7%; for `CCOc1ccc(C2C3=C(CC(C)(C)CC3=O)Nc3ncnn32)cc1` (centres undefined), -2.23%. In the case of `O=C(Nc1nc(-c2ccc([N+](=O)[O-])cc2)cs1)c1ccc(Cl)cc1`, the inhibition was 0.3%. For `COc1ccc(-c2c(C)cc3oc(=O)cc(-c4ccccc4)c3c2C)cc1F` the value was -2.4%. Consider `COc1cccc(C(=O)N2CCC(Oc3nc4c(C)ccc(C)c4s3)CC2)c1OC`, for which the inhibition was 64.4% (active). The same measure for `Cc1cc(C(=O)N2CCOCC2)c2cccc(-c3cccs3)c2n1`: -5.8%. For `O=C(c1ccco1)N1CCN(C(=O)C2CC(c3ccc(F)cc3)=NO2)CC1` (centres undefined) the value was -6.79%; for `C=CCn1c(SC(CCO)C(=O)N2CCCCC2)nc2sc3c(c2c1=O)CCCC3` (centres undefined), 35.2%. With `O=C(c1cccc(-n2cnnn2)c1)N1CCN(c2ccc(-c3cccs3)nn2)CC1`, the inhibition is 2.8%.

Regarding `CCCNC(=O)c1nn2c(c1Cl)NC(c1ccc(Cl)cc1)CC2C(F)(F)F` (centres undefined), the inhibition is 9%. For `Cc1cccc(NS(=O)(=O)c2ccc3nnc(C)n3c2)c1` the value was 5%; for `CN1CCN(c2nc3c(c(=O)[nH]c(=O)n3C)n2CC(=O)c2ccc(Cl)cc2)CC1`, -4%. For `N#Cc1ccc(C(=O)NCc2[nH]nc3ccccc23)cc1` the value was 64.3% (active); for `O=C(NCc1cccs1)C1CCN(c2nccn3nc(-c4ccccc4)cc23)CC1`, 18.6%. On to `Cc1ccc(NC(=O)CSc2cccc3cccnc23)c(C)c1`, for which the inhibition was 86% (active). For `NS(=O)(=O)c1ccc(NC(=O)Cc2csc(Nc3ccccn3)n2)cc1` the value was 33.1%. For `CCN1CCN(c2ncc3c(n2)CCN(Cc2ccccc2Cl)C3)CC1` the value was 39%; for `COCCN=C1Nc2ccccc2NC12CCCN(C(=O)Nc1cccc(OC)c1)C2` (centres undefined), 99.8% (active); for `Nc1nc(-c2cc3cc(Br)cc(Br)c3oc2=O)cs1`, -7%.

As for `COC1=C(N2CCOCC2)C(=O)c2ccccc2C1=O`, the inhibition is -2.9%. The same measure for `Cc1cc2[nH]c(C(=O)Nc3cc(F)c(F)c(F)c3)c(CN(C)C)c2s1`: 8.9%; for `O=C(Nc1cccc(Cl)c1)C1CCCN(c2nccnc2Oc2ccccc2)C1` (centres undefined): -9.65%; for `CCN(CC)CC(O)COc1ccc(C23CC4CC(CC(C4)C2)C3)cc1` (centres undefined): 98.6% (active).

As to `CC(C)CCNC(=O)C1(C)CCC(=O)N1Cc1ccc(OC(C)C)cc1` (centres undefined), the inhibition was 0.89%.

As for `CCc1nn(-c2ccc(F)cc2)c(CC)c1C(=O)N1CCN(C)CC1`, the inhibition is 9.8%. For `COc1cc(NC(=O)c2noc3c2CCCC3)cc(OC)c1OC` the value was 1.68%; for `COCCN=C1Nc2ccccc2NC12CCCN(C(=O)Cc1cccs1)C2` (centres undefined), 63% (active); for `O=[N+]([O-])c1cc(Cl)ccc1N1CCCNCC1`, -0.3%. For `OC(COc1ccccc1Br)CN1CCN(Cc2ccccc2)CC1` (centres undefined) the value was -4%; for `O=C(Nc1ccc(N2CCOCC2)cc1)c1cccc(Br)c1`, -1.7%.

Take `O=[N+]([O-])c1ccc(Oc2ccc(Cl)c3cccnc23)c(Cl)c1`: the inhibition was -1%. As for `COCc1cc(C)nc2sc(C3=NC(C)(C)Cc4ccccc43)c(N)c12`, the inhibition was 58% (active). The same measure for `COc1ccccc1N1CCN(C(=O)C(c2ccccc2)c2ccccc2)CC1`: 38.2%; for `O=C(c1c(F)cccc1F)N1CCN(S(=O)(=O)C2CC2)CC1`: -10.4%. The same measure for `CCn1nnc2c(N3CCN(C(=O)Nc4ccccc4C(F)(F)F)CC3)ncnc21`: -3.4%; for `COc1cccc(CN2COc3ccc4c(c3C2)OC(=Cc2cccnc2)C4=O)c1`: 3.4%. The same measure for `O=C(Nc1ccc(N2CCN(C(=O)C3CCCC3)CC2)nc1)c1ccc(F)cc1F`: 1.5%. `CCCNC(=O)C1CN(C(=O)c2ccccc2F)CC1c1cccc(F)c1` (centres undefined): the inhibition is -5.9%. As for `Cc1ccc2[nH]c3c(c2c1)CCCC3O` (centres undefined), the inhibition was 19.3%. For the molecule `CC1CCCC(C)N1C(=O)c1cccc2c1-c1ccccc1C2=O` (centres undefined), the inhibition is -6% and 2.5%. On to `O=C(Nc1ccc(C(F)(F)F)cc1)N1CCc2c(nc[nH]c2=O)C1`, for which the inhibition was -3.4%.

On to `Cc1cccc(-c2nc(C3CCN(C(=O)Cc4ccccc4Br)CC3)no2)c1`, for which the inhibition was -7.4%.

Consider `O=C(N=c1sccn1CC(=O)N1CCCC1)c1ccccc1Cl`, for which the inhibition is 7%. For `N=C1S/C(=C\c2cccs2)C(=O)N1c1ccc2c(c1)OCO2` the value was 2%. The same measure for `O=c1[nH]c(/C=C/c2cccc(Br)c2)nc2ccccc12`: -5.1%; for `CCC(Sc1nc2n[nH]c(C)c2c(=N)n1-c1ccc(Br)cc1)C(=O)NCCOC` (centres undefined): 75% (active); for `CCCCC(=O)N1CCc2cc(OC)c(OC)cc2C1COc1ccc(C(=O)OC)cc1` (centres undefined): 18.4%. `COc1ccccc1OCCCCOc1ccccc1OC`: the inhibition is -8.5%.

Regarding `CN(C)CCCN1C(=O)C(=O)C(=C(O)c2ccccc2)C1c1cccc(Br)c1` (centres undefined), the inhibition is -1.6%. The same measure for `COC(=O)Nc1nc(CC(=O)NCc2ccco2)cs1`: -3.8%; for `C=CCNCCCOc1ccc(Br)cc1C`: 0.1%. For `NC(=O)c1ccc2[nH]c3c(c2c1)CCCC3` the value was 12.3%; for `COc1cccc(CN2CCc3nc(N4CCN(c5ccc(F)cc5)CC4)ncc3C2)c1`, -4.69%; for `Cc1cccc(CN2Cc3cccc4c3[C@H](C=CC4)CC2=S)c1`, 3.5%. For `O=[N+]([O-])c1ccccc1/C=C/CN1CCN(C/C=C/c2ccccc2)CC1` the value was 75.3% (active); for `COc1ccc(C2C3C(=O)N(c4ccc([N+](=O)[O-])cc4)C(=O)C3N3CCCN23)cc1` (centres undefined), -1%. In the case of `COc1ccc(-c2csc(/C(C#N)=C/Nc3cccc([N+](=O)[O-])c3)n2)cc1`, the inhibition is -1%. The same measure for `Cc1cccc(N=C/C=C/c2ccc([N+](=O)[O-])cc2)c1`: 72% (active). `COc1ccc2c(c1)C(=O)C(C1(O)C(=O)Nc3ccccc31)CC2` (centres undefined): the inhibition was 2.6%. The same measure for `O=C(NCc1ccc(Cl)cc1)C1CCN(c2nccn3nc(-c4ccccc4)cc23)CC1`: 52% (active); for `COc1cccc(N2CCN(C(=O)c3ccc(Cl)cc3Cl)C(C)C2=O)c1` (centres undefined): 3.4%.

Source of the values: PubChem BioAssay AID1671202 (University of Kansas High Throughput Screening Laboratory, 2021).
